The nature of assay [1]: AP1 Signaling Pathway (AID 357).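 Further: ME-180 reporter cells stimulated with EGF at its EC50 level; on the % scale 0 is the no-effect control and ±100 the full control effect.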 The following applies: ME-180 AP-1-bla reporter, EGF-induced, beta-lactamase ratio, 5 h; at 7.69 µM (top of the series) unless noted. Put shortly: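 Beta-lactamase reporter under AP-1 response element, ME-180 background. Stimulus: EC50 EGF. Compound exposure 5 h, 37 °C. Detection: CCF4, 2.5 h RT, 460/530 nm. Values: AC50 from titration.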

Assay [2] deals with Cytochrome P450 1A2 (Homo sapiens) (UniProt P05177). Put plainly: p450-cyp1a2 (AID 410; calls by dose curve; further: potency means the concentration at half of the fitted maximal effect;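 on activity change, negative = inhibition: -100% = full effect of reference inhibitor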). Put shortly:
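Luminescent demethylation readout: Luciferin-ME (100uM, equal to Km) turned over by 20nM CYP1A2 for 60 min at room temperature after NADPH regeneration addition, following 10 min compound preincubation. Normalization used 57 uM furafylline as full inhibition.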

Assay [3] can be described thus: NFAT Signaling Pathway (AID 444).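 Further: carbachol stimulus at about its EC50 of 1 µM final; on the % scale 0 is the no-effect control and ±100 the full control effect.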 The following applies: Jurkat NFAT-bla M1, carbachol, beta-lactamase ratio, 5 h; at 7.69 µM (top of the series) unless noted. Put shortly:
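Jurkat cells carrying an NFAT-driven β-lactamase reporter and co-transfected muscarinic M1 receptor were treated with compound plus carbachol (1 uM final, an EC50 level) for 5 h at 37 °C. CCF4 loading followed for 1 h at RT; 460/530 nm ratio gave %activity.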

A short description of assay [4]: Stat Signaling Pathway (AID 446).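 Further: ME-180 cervical cancer cells given 40 pM IL-6 alongside compound; SIE-controlled beta-lactamase reporter measured as 460/530 nm FRET emission ratio; on the % scale 0 is the no-effect control and ±100 the full control effect.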 The following applies: ME-180 SIE beta-lactamase reporter, IL-6 stimulated, 5 h; at 7.69 µM (top of the series) unless noted. Put shortly:
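Normalization used AC90 stimulation (300 pM IL-6) and AC90 inhibition (125 nM pan-JAK inhibitor at 40 pM IL-6). The underlying signal is SIE-driven beta-lactamase in ME-180 cells after 5 h IL-6 exposure with compound.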

Assay [5] deals with Glucocorticoid receptor (Homo sapiens) (UniProt P04150). Put plainly: GR-GFP Redistribution (AID 450;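 active means compounds whose dose series gives a full or clear partial fitted curve of increased nuclear translocation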; further: potency means the concentration at half of the fitted maximal effect). The following applies: U2OS GR-GFP nuclear translocation, laser cytometry, 2 h.
Chain of Glucocorticoid receptor (Homo sapiens) (P04150 whole entry, looked up, the tested form may be a part): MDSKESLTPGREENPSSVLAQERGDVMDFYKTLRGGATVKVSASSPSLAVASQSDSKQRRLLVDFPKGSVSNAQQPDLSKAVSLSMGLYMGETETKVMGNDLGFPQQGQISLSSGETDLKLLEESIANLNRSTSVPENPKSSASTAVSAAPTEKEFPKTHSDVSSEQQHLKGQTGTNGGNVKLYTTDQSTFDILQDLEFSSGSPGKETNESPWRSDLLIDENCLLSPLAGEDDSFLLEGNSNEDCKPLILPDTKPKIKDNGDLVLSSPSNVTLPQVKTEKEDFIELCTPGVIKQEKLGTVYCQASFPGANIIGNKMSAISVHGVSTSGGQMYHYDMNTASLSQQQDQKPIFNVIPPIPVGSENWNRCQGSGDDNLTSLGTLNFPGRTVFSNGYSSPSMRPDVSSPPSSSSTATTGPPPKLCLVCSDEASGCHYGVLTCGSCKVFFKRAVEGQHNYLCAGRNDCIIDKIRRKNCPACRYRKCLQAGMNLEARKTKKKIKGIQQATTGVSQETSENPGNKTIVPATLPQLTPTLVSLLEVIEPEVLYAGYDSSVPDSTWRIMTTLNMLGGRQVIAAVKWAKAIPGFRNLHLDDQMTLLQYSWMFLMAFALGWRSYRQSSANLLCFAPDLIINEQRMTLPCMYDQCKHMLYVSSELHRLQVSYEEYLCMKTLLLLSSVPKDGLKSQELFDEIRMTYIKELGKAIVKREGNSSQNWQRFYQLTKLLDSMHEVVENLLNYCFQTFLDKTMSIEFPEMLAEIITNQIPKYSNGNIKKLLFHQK
For assay [6] the target is unchanged. Description: GR-EFC Redistribution (AID 451; calls by dose curve; further: potency means the concentration at half of the fitted maximal effect). The following applies: CHO-K1 GR-EFC translocation, beta-gal luminescence, 2 h. Put shortly: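 CHO-K1 cells stably expressing nuclear-localized β-gal enzyme acceptor and GR fused C-terminally to the enzyme donor fragment; ligand-driven nuclear translocation restores β-gal by complementation. Compounds titrated up to 46 uM final, 2 h at 37 °C; luminescence read.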

Assay [7] deals with Mitogen-activated protein kinase 10 (Mus musculus) (UniProt Q61831). Put plainly: JNK3 AlphaScreen Assay (AID 530).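 Further: kinase came from lysate of stimulated human HepG2 cells; signal reports phosphorylation of biotinylated GST-cJun 1-79 at Ser73 with 10 µM ATP; on the % scale 0 is the no-effect control and ±100 the full control effect.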 In a few lines: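 Phosphorylation of biotinylated GST-cJun(1-79) at Ser73 is measured by AlphaScreen proximity luminescence. Enzyme is JNK3 in HepG2 lysates activated with interleukin-1beta and tumor necrosis factor alpha; ATP is 10 uM final.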
(Bead proximity is the source of the signal in Alpha formats.)

Assay [8] addresses 3',5'-cyclic-AMP phosphodiesterase 4B (Homo sapiens) (UniProt Q07343). Put plainly: qHTS Assay for Inhibitors of PDE-IV (AID 607; active means well fitted activation curve with a large enough effect in the main read-out, with a control signal flat, not every such curve was filed as active; further: % of control where 0% means no effect). In a few lines:
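HEK293 ACTOne cells with CNG channel (1000/well), endogenous PDE4; membrane potential dye, compounds up to 22.9 uM final. Fluorescence Ex 535/Em 590; RO 20-1724 (100 uM final) as reference.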
Background: Quantitative high-throughput screening tests each substance at several concentrations.

The target of assay [9] is Cytochrome P450 3A4 (Homo sapiens) (UniProt P08684). Put plainly: qHTS Assay for Activators of Cytochrome P450 3A4 (AID 885; active means well fitted curve in the direction sought with a large enough effect; an effect the other way counts as inactive or inconclusive; further: nearly all actives have a fitted effect of over 65% in size). In a few lines:
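Human CYP3A4 dealkylates Luciferin-PPXE to luciferin, which luciferase detection converts to light. Substrate was at its KM (25uM), buffer 200mM KPO4, reaction 60 min at RT.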

Assay [10] is described as follows: qHTS Assay for Identification of Small Molecule Agonists for Hypoxia Response Element Signaling Pathway (AID 914; active means well fitted activation curve with a large enough effect in the signal ratio, with a control signal flat, not every such curve was filed as active; the % refers to the signal ratio; further: % of control where 0% means no effect). The following applies: ME-180 (cervical carcinoma) HRE-bla reporter, beta-lactamase ratio, CoCl2, 17 h; activation: stronger effect = higher value. In a few lines:
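Read-out: CCF4 FRET ratio of 460nm to 530nm emission (excitation 405nm) after 2.5 hours at room temperature, taken from HRE-bla ME-180 cells that had been exposed to compound and EC50 CoCl2 for 17 hours.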

Assay [11] in a line: qHTS Assay for Lipid Storage Modulators (AID 1519; calls by dose curve). The following applies: Drosophila S3 cells, BODIPY lipid droplet/cell ratio, laser cytometry, cells loaded with oleic acid; for activity change, negative = inhibition: at 57.5 µM (top of the series). In a few lines:
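Cells seeded at 5,000 per well were treated with compounds over a concentration series and loaded with oleic acid (400 uM, as added). Lipid droplet fluorescence (488 nm excitation, 500-530 nm channel) was read by laser-scanning cytometry and normalized to 20 uM Triacsin C.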

Assay [12] is described as follows: Primary qHTS for small molecule stabilizers of the endoplasmic reticulum resident proteome: Secreted ER Calcium Modulated Protein (SERCaMP) assay (AID 1508630; active means well fitted curve in the direction sought with a large enough effect; an effect the other way counts as inactive or inconclusive; further: on the % scale 0 is the no-effect control and ±100 the full control effect). In a few lines:
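The SH-SY5Y reporter protocol was run at 3 concentrations up to 38.3 uM (primary) or 11 concentrations (follow-up): 16 h compound, 100 nM thapsigargin for 4 h, then extracellular luciferase luminescence.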

The target of assay [13] is Cytochrome P450 3A4 (Homo sapiens) (UniProt P08684). Description: qHTS Assay for Inhibitors and Substrates of Cytochrome P450 3A4 (AID 884; active means well fitted curve in the direction sought with a large enough effect; an effect the other way counts as inactive or inconclusive; further: on the % scale 0 is the no-effect control and ±100 the full control effect; nearly all actives have a fitted effect of over 50% in size). Put shortly:
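Luminescent readout of luciferin produced by CYP3A4 (20 nM) dealkylation of Luciferin-PPXE, 25 uM (its KM). NADPH-driven reaction ran 60 min at RT after 10 min compound preincubation; data scaled to 57 uM ketoconazole as 100% inhibition.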

Assay [14] has as its target Lysosomal acid glucosylceramidase (Homo sapiens) (UniProt P04062). Description: Glucocerebrosidase-p2 (AID 348; in the data active means potency below about 10 µM; further: potency means the concentration at half of the fitted maximal effect). The following applies: purified GBA, blue fluorogenic substrate, 40 min. Put shortly:
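Normal human glucocerebrosidase (0.2 nM) with blue fluorogenic substrate (80 uM final) in citrate/phosphate pH 5.9 with 10mM sodium taurocholate, 0.01% tween-20; 40 min RT, NaOH/glycine stop; fluorescence Ex 365/Em 440; AC50 from a titration from 0.6 nM upwards.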

Assay [15] addresses Dual specificity protein kinase CLK4 (Homo sapiens) (UniProt Q9HAZ1). Description: qHTS Assay for Inhibitors of CDC-like Kinase 4 (Kinase-Glo Assay) (AID 1770; active means well fitted curve in the direction sought with a large enough effect; an effect the other way counts as inactive or inconclusive; further: on the % scale 0 is the no-effect control and ±100 the full control effect; nearly all actives have a fitted effect of over 65% in size). In a few lines: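 Luminescent ATP-depletion read-out (Kinase-Glo) after 4.5 h room-temperature reaction of Clk4 (25 nM final) with RS peptide (100 uM) and ATP (1 uM), pH 7.5 Tris buffer with MgCl2 and DTT.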
Assay [16] has the same target. Put plainly: qHTS Assay for Inhibitors of CDC-like Kinase 4 (ADP-Glo Assay) (AID 1771; active means well fitted curve in the direction sought with a large enough effect; an effect the other way counts as inactive or inconclusive; further: on the % scale 0 is the no-effect control and ±100 the full control effect; nearly all actives have a fitted effect of over 70% in size). In a few lines:
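ADP production was read by ADP-Glo luminescence after residual ATP depletion, following 1 h room-temperature reaction of 25 nM Clk4, 1 uM ATP and 100 uM RS peptide with MgCl2, EGTA, DTT and Triton X-100.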

Assay [17] shares this target. Put plainly: qHTS Assay for Inhibitors of CDC-like Kinase 4 (ADP-FP Assay) (AID 1795; active means well fitted curve in the direction sought with a large enough effect; an effect the other way counts as inactive or inconclusive;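 further: recombinant human CLK4 phosphorylating RS repeat peptide at 1 µM ATP; on the % scale 0 is the no-effect control and ±100 the full control effect; nearly all actives have a fitted effect of over 60% in size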). In a few lines:
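Kinase activity was measured as ADP production using Transcreener orange tracer (4 nM) and ADP antibody (1 ug/mL) fluorescence polarization, with ADP calculated from a calibration curve. The 1 h reaction contained 6.25 nM Clk4, 1 uM ATP and 100 uM RS peptide at pH 7.5 with Mg2+.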

Assay [18] addresses Ubiquitin carboxyl-terminal hydrolase 1 (Homo sapiens) (UniProt O94782). Put plainly: Inhibitors of USP1/UAF1: Pilot qHTS (AID 504865; active means well fitted curve in the direction sought with a large enough effect; an effect the other way counts as inactive or inconclusive;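 further: rhodamine fluorescence freed from ubiquitin-rhodamine substrate followed over time; top concentration of the series differs between compounds; on the % scale 0 is the no-effect control and ±100 the full control effect; nearly all actives have a fitted effect of over 35% in size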). Put shortly: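 Deubiquitinase activity followed as kinetic rhodamine fluorescence release from 150 nM Ub-Rho. 1 nM USP1/UAF1 with compound, after 15 min room-temperature preincubation, in HEPES pH 7.8 buffer containing TCEP, EDTA, BSA and Tween-20.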

Where [19] appears, read: measured here: cell count channel max response.
Setting [20] is: measured here: lipid channel max response.

Records with an inconclusive call do not appear. Active and inactive are the calls of the source. Unless noted, the call rests on the fitted dose curve; in most records, active means well fitted curve in either direction with a large enough effect (not every such curve was filed as active); inconclusive means small, poorly fitted or top-dose-only effect, or another doubt; inactive means flat fitted curve, though single readings scatter. Bounds are passed on as bounds.

The values that follow come from PubChem BioAssay (NCATS).

Chain of Cytochrome P450 1A2 (Homo sapiens) (P05177 whole entry, looked up): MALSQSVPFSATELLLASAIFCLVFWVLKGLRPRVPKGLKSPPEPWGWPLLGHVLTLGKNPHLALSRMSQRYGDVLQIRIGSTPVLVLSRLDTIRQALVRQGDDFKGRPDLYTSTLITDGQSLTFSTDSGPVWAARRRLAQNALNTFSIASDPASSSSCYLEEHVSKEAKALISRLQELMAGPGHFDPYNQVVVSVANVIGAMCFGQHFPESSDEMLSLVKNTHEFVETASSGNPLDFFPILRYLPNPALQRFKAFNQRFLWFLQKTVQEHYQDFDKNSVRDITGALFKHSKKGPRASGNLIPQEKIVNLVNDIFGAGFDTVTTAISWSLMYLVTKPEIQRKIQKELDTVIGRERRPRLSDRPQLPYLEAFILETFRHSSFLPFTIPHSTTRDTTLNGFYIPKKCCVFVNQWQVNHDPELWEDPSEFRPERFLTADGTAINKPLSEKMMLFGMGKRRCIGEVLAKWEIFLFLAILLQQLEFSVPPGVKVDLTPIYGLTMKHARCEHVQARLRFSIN
Chain of Dual specificity protein kinase CLK4 (Homo sapiens) (Q9HAZ1 whole entry, looked up): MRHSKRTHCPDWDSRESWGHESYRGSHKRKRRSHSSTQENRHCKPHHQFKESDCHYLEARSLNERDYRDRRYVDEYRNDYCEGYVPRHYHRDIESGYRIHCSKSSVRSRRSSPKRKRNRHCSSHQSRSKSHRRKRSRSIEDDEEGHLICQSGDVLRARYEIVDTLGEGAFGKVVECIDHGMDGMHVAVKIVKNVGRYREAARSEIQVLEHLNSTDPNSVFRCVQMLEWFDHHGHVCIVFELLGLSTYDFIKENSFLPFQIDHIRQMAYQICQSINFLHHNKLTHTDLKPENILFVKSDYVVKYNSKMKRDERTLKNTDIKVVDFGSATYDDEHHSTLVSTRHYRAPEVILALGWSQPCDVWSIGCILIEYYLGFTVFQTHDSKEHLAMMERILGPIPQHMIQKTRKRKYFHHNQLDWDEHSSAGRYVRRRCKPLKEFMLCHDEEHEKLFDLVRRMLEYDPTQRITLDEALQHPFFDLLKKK
Chain of Cytochrome P450 3A4 (Homo sapiens) (P08684 whole entry, looked up): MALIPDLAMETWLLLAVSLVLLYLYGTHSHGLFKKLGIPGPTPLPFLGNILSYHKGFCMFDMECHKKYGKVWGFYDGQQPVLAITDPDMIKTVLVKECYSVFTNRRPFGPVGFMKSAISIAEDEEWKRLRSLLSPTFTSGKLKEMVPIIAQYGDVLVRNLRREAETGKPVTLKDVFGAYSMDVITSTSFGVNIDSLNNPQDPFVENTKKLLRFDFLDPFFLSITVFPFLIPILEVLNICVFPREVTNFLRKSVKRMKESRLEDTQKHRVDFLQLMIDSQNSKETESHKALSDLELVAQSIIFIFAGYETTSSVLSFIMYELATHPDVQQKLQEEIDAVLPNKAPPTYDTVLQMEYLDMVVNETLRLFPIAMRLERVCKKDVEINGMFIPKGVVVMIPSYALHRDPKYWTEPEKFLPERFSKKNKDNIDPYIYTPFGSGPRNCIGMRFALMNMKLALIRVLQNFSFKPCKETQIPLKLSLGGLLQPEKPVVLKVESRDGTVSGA
Chain of 3',5'-cyclic-AMP phosphodiesterase 4B (Homo sapiens) (Q07343 whole entry, looked up): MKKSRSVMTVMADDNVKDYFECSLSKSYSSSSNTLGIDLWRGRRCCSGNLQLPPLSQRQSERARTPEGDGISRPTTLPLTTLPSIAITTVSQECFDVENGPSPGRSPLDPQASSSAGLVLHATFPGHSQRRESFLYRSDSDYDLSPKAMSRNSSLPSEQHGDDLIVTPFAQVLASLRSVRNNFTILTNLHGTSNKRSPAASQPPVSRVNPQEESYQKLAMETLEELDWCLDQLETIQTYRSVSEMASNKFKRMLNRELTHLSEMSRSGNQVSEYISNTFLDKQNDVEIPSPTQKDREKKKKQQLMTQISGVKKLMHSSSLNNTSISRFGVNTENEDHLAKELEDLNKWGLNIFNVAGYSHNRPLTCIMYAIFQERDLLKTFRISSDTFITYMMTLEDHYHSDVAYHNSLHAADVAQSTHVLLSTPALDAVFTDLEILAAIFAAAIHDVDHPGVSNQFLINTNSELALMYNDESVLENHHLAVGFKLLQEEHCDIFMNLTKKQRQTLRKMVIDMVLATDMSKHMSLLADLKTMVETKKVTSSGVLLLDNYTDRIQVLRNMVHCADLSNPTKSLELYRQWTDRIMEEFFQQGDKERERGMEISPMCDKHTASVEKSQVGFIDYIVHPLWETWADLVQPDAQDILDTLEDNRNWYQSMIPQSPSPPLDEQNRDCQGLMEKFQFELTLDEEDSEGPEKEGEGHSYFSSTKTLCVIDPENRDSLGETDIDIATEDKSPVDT
Chain of Lysosomal acid glucosylceramidase (Homo sapiens) (P04062 whole entry, looked up): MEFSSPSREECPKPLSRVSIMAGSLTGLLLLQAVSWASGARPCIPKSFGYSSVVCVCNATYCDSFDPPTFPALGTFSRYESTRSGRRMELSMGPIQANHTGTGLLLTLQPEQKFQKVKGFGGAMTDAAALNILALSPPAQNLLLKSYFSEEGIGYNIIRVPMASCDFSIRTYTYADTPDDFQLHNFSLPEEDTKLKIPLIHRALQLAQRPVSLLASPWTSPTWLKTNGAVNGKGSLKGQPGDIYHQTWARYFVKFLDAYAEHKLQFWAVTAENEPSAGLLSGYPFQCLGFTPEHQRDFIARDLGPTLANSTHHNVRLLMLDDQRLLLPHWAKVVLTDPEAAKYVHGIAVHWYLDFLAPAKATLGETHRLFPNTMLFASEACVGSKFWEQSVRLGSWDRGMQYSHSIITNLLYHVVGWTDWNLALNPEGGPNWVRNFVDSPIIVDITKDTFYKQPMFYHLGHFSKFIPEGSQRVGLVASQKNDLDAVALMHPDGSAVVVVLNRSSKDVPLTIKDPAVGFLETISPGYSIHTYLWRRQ
Chain of Ubiquitin carboxyl-terminal hydrolase 1 (Homo sapiens) (O94782 whole entry, looked up): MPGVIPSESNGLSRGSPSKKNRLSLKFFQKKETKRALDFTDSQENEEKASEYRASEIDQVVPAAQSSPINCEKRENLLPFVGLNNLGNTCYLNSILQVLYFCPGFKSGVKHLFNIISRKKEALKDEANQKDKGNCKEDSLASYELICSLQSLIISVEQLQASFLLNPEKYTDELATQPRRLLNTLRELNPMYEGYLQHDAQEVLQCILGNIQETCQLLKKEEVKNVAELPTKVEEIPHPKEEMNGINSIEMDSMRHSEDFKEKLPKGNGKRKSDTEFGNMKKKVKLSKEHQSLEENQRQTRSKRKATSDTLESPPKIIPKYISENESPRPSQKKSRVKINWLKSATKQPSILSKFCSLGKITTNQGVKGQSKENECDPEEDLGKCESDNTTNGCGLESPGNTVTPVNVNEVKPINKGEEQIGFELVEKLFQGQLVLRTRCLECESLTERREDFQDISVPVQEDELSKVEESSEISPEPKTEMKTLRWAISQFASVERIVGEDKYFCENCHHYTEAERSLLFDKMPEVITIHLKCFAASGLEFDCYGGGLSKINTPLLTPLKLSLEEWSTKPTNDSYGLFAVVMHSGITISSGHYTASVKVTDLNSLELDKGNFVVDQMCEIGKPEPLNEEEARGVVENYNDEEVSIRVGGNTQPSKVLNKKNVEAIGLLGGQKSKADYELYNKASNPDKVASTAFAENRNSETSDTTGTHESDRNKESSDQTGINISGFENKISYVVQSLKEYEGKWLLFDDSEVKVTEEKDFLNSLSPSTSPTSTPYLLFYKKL

For `COc1ccc(Oc2ncc3ncc(=O)n(C[C@H]4CCCO4)c3n2)cc1`, the activity change, negative = inhibition in [1] is -24.4% (inactive); in assay [3], -8.98% (inactive); in assay [11], -4.96% (inactive). Moreover, the Potency in assay [2] is 6.31 µM (active); in assay [5], > 9.22 µM (inactive); in [6], > 46 µM (inactive). Also, in assay [4], the activity, negative = inhibition was -26.1% (inactive). Besides, in assay [7], the compound was classed as inactive. The Potency result in assay [8], in assay [9] and in assay [12] was “inactive” each time. Further, in assay [10], the activation was -21.9% (inactive). Also, the figures for the max response in [11] (setting [19]) and in [11] (setting [20]) were 9.86% and 2.03%, respectively.
With `O=C(c1cnccn1)N1CCC[C@@]2(CCN(Cc3nccs3)C2)C1`, the Potency result in [2], in [8], in assay [9] and in assay [12] was “inactive” in each case. Further, the figures for the activity change, negative = inhibition in [3] and in assay [11] were 8.21% (inactive) and 4.59% (inactive), respectively. In addition, the activity, negative = inhibition in assay [4] was -0.706% (inactive). Further, the Potency in [6] is > 46 µM (inactive). In [7], the compound was called inactive. Further, the max response was determined as 14.2% in [11] (setting [19]) and 20.9% in assay [11] (setting [20]).
On to `O=C(c1cc(C(F)(F)F)cc(C(F)(F)F)c1)N1CCC2(CCN(Cc3nccs3)CC2)CC1`, for which the activity change, negative = inhibition in assay [1] was -2.3% (inactive); in assay [3], -17.7% (inactive); in assay [11] it was 1.84% (inactive). For the same compound, the Potency result in [2], in assay [8], in assay [13] and in [12] was “inactive” throughout. In addition, in assay [4], the activity, negative = inhibition is -29.1% (inactive). For the same compound, the Potency in assay [6] is > 46 µM (inactive). For the same compound, the compound was classed as inactive in assay [7]. For the same compound, the max response worked out at 16.9% in [11] (setting [19]) and 21.6% in assay [11] (setting [20]).
`Cn1c(=O)c(-c2ccc(Cl)cc2)nc2cnc(Oc3cccc(Cl)c3)nc21`: the Potency in [14] was > 11.4 µM (inactive); in assay [2], 0.251 µM (active); in assay [5] it was > 9.22 µM (inactive); in assay [6] it was > 46 µM (inactive). In addition, the activity change, negative = inhibition was -7.62% (inactive) in assay [1], -6.5% (inactive) in [3] and 5.31% (inactive) in [11]. Besides, the activity, negative = inhibition in assay [4] is -0.313% (inactive). In addition, in assay [7], the call was inactive. Further, the Potency entry in assay [13], in assay [15], in assay [16], in assay [17] and in assay [18] was “inactive” each time. Further, the max response came to 11.8% in assay [11] (setting [19]) and 14.2% in assay [11] (setting [20]).
